According to article PMC7862700, “An all-to-all approach to the identification of sequence-specific readers for epigenetic DNA modifications on cytosine”:

Key:
Assay in all cases: DAPPL (digital affinity profiling via proximity ligation, sequencing); 10 mM Tris-HCl pH 7.5, 50 mM NaCl, 1 mM DTT, 4% glycerol, room temperature, 30 min; GST-TFs on glutathione beads, 16-mer random dsDNA library, 0.1% formaldehyde crosslink after washing; high values mean tight binding
FLI1 = molecular target: T1, FLI1 (Homo sapiens, UniProt Q01543 1-452); settings: protein: recombinant; tags: N-terminal GST; dsDNA, one strand shown
T1 sequence: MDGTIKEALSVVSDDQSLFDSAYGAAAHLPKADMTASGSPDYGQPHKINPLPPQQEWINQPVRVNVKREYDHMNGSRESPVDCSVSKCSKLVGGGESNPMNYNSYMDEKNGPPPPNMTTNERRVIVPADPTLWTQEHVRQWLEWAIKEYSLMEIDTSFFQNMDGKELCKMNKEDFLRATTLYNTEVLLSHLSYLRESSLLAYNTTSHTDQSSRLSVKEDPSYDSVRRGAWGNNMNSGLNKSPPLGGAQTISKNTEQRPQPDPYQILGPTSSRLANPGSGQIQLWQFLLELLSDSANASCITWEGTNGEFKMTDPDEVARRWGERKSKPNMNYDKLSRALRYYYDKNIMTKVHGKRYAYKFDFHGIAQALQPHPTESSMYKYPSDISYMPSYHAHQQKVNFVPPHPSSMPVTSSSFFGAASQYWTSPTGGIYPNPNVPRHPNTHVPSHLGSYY
Outline: (§1)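 After expression in yeast as GST fusions, human transcription factors were bound to glutathione beads, DNA-barcoded and mixed with a tag-only sample. The pools were incubated with 200 nmole of a 16-mer random double-stranded DNA library in Tris/NaCl/DTT/glycerol buffer (30 min, room temperature), washed and crosslinked with 0.1% formaldehyde. Proximity ligation with BsaI/T4 ligase ran for 1 h at 37 °C, before PCR amplification and sequencing on an Illumina NextSeq500. Binding signal is a hexamer's read frequency for a factor divided by its frequency for the tag-only sample.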

ELK1 = molecular target: T2, ELK1 (Homo sapiens, UniProt P19419 1-428); settings: protein: recombinant; tags: N-terminal GST; dsDNA, one strand shown
T2 sequence: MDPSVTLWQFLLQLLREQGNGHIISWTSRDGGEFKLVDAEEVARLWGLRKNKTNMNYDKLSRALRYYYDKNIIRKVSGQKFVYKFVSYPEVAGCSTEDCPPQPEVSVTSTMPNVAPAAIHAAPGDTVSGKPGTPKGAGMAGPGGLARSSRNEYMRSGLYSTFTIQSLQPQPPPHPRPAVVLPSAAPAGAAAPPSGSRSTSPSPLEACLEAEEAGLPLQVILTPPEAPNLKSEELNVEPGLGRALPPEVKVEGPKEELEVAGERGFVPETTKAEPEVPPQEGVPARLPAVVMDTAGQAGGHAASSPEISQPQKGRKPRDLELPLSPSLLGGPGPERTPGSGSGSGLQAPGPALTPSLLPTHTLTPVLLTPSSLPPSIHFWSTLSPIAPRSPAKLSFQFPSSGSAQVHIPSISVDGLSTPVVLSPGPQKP
Outline: as §1

GABPA = molecular target: T3, GABPA (Homo sapiens, UniProt Q06546 1-454); settings: protein: recombinant; tags: N-terminal GST; dsDNA, one strand shown
T3 sequence: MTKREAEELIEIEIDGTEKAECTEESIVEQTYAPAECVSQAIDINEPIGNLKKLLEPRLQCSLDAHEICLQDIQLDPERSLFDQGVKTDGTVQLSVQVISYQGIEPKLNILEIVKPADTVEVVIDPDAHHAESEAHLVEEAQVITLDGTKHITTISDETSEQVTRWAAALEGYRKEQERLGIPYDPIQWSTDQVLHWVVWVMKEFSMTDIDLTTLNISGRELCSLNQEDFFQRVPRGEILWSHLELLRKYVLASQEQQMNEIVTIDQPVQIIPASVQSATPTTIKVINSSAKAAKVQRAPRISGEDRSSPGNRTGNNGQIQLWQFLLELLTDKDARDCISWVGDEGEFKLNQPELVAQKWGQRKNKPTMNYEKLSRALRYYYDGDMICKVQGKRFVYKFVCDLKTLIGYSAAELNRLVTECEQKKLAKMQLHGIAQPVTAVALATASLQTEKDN
Outline: as §1

ERG = molecular target: T4, ERG (Homo sapiens, UniProt P11308 1-479); settings: protein: recombinant; tags: N-terminal GST; dsDNA, one strand shown
T4 sequence: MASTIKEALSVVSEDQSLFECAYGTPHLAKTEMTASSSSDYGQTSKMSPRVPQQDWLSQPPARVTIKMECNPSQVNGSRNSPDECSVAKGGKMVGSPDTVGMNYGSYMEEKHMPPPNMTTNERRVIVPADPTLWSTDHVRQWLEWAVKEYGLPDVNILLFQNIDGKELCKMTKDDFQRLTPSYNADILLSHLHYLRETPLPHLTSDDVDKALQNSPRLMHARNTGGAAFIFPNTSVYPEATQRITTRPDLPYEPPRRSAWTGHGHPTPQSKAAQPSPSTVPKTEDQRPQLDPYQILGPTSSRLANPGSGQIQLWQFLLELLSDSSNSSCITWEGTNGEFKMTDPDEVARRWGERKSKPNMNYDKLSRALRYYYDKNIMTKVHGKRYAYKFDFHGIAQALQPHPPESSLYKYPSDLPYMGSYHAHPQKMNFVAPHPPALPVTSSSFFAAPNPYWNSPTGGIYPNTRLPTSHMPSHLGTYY
Outline: as §1

ELF1 = ELF1 (Homo sapiens, UniProt P32519 1-619); settings: protein: recombinant; tags: N-terminal GST; dsDNA, one strand shown
Outline: as §1

EHF = molecular target: T5, EHF (Homo sapiens, UniProt Q9NZC4 1-300); settings: protein: recombinant; tags: N-terminal GST; dsDNA, one strand shown
T5 sequence: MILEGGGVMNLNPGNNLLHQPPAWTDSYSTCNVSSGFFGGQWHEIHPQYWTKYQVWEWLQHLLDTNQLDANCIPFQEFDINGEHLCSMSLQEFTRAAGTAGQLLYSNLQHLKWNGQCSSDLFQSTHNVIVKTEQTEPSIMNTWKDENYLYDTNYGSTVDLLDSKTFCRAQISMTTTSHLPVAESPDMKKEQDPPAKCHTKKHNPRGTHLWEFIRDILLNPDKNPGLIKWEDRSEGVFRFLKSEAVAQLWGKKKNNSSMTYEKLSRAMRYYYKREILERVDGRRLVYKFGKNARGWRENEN
Outline: as §1

SPI1 = SPI1 (Homo sapiens, UniProt P17947 1-270); settings: protein: recombinant; tags: N-terminal GST; dsDNA, one strand shown
Outline: as §1

SPIB = SPIB (Homo sapiens, UniProt Q01892 1-262); settings: protein: recombinant; tags: N-terminal GST; dsDNA, one strand shown
Outline: as §1

ELK3 = molecular target: T6, ELK3 (Homo sapiens, UniProt P41970 1-407); settings: protein: recombinant; tags: N-terminal GST; dsDNA, one strand shown
T6 sequence: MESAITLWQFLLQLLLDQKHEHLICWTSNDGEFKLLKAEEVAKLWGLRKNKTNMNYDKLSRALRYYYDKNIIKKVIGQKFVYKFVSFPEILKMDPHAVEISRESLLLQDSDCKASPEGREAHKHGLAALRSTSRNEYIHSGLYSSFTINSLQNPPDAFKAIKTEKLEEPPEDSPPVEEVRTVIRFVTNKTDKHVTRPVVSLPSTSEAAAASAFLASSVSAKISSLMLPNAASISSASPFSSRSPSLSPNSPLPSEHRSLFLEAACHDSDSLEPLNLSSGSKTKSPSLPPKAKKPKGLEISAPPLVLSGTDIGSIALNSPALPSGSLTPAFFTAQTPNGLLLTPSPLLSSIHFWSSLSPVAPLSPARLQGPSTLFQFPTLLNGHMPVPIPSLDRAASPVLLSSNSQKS
Outline: as §1

FEV = molecular target: T7, FEV (Homo sapiens, UniProt Q99581 1-238); settings: protein: recombinant; tags: N-terminal GST; dsDNA, one strand shown
T7 sequence: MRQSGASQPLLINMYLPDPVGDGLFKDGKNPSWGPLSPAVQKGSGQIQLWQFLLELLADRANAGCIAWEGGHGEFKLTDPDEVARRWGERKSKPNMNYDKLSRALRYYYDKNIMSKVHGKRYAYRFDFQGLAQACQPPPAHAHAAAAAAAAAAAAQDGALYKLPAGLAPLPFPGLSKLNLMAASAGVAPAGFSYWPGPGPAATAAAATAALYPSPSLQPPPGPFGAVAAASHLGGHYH
Outline: as §1

ETV5 = ETV5 (Homo sapiens, UniProt P41161 1-510); settings: protein: recombinant; tags: N-terminal GST; dsDNA, one strand shown
Outline: as §1

HSF1 = HSF1 (Homo sapiens, UniProt Q00613 1-529); settings: protein: recombinant; tags: N-terminal GST; chain copies: 3; dsDNA, one strand shown
Outline: as §1

SPIC = molecular target: T8, SPIC (Homo sapiens, UniProt Q8N5J4 1-248); settings: protein: recombinant; tags: N-terminal GST; dsDNA, one strand shown
T8 sequence: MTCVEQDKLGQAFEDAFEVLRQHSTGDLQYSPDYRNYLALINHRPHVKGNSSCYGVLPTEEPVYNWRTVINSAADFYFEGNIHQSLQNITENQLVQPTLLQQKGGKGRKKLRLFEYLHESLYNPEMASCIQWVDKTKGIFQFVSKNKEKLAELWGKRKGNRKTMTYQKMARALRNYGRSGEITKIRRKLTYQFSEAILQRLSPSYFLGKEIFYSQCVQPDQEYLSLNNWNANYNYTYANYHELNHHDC
Outline: as §1

ELF4 = ELF4 (Homo sapiens, UniProt Q99607 1-663); settings: protein: recombinant; tags: N-terminal GST; dsDNA, one strand shown
Outline: as §1

ELK4 = molecular target: T9, ELK4 (Homo sapiens, UniProt P28324-2 1-405); settings: protein: recombinant; tags: N-terminal GST; dsDNA, one strand shown
T9 sequence: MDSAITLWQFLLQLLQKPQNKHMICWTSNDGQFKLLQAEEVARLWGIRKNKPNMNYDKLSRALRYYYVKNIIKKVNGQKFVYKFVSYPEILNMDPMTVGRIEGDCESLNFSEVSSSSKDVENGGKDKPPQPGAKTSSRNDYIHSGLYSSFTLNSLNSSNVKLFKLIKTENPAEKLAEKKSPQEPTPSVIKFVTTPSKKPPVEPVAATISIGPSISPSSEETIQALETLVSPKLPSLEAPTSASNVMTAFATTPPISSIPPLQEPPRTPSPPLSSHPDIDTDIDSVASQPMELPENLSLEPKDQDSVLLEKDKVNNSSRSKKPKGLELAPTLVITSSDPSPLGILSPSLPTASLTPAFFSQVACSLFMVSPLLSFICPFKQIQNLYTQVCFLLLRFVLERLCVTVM
Outline: as §1

ETV2 = molecular target: T10, ETV2 (Homo sapiens, UniProt O00321 1-342); settings: protein: recombinant; tags: N-terminal GST; dsDNA, one strand shown
T10 sequence: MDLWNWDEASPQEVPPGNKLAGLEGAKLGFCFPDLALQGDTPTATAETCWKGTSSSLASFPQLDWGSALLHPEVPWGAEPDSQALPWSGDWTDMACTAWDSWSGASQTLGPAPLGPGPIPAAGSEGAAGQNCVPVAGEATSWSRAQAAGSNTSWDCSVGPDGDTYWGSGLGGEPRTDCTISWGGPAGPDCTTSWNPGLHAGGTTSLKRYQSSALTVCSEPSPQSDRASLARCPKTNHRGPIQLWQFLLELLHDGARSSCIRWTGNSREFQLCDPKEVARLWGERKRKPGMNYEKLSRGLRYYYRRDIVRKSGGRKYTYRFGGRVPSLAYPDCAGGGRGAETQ
Outline: as §1

ELF3 = molecular target: T11, ELF3 (Homo sapiens, UniProt P78545 1-371); settings: protein: recombinant; tags: N-terminal GST; dsDNA, one strand shown
T11 sequence: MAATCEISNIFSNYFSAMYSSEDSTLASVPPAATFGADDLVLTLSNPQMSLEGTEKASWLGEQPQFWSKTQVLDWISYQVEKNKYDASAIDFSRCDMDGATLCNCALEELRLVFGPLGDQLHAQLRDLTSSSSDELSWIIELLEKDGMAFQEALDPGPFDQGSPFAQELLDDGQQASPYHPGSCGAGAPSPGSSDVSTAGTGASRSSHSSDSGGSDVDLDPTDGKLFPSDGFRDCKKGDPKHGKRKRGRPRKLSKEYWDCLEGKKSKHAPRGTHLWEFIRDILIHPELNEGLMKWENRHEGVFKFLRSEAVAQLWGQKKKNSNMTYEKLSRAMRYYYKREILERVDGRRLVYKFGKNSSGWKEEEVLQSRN
Outline: as §1

CRX = CRX (Homo sapiens, UniProt O43186 1-299); settings: protein: recombinant; tags: N-terminal GST; dsDNA, one strand shown
Outline: as §1

ETV1 = ETV1 (Homo sapiens, UniProt P50549 1-477); settings: protein: recombinant; tags: N-terminal GST; dsDNA, one strand shown
Outline: as §1

Chain of ETV1 (P50549 whole entry): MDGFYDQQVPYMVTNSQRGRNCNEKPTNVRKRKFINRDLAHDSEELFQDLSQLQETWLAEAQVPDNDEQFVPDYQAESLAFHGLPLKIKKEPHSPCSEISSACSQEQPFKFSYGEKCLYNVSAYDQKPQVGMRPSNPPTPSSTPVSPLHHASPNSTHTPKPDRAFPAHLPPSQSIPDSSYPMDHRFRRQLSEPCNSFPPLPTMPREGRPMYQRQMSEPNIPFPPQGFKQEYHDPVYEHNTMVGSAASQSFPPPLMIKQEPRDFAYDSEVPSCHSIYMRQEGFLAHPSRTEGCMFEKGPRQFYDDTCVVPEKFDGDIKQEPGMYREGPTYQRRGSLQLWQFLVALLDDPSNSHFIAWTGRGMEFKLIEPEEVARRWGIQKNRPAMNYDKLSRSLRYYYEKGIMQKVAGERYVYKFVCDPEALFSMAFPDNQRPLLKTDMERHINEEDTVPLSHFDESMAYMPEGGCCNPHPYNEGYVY
Chain of SPIB (Q01892 whole entry): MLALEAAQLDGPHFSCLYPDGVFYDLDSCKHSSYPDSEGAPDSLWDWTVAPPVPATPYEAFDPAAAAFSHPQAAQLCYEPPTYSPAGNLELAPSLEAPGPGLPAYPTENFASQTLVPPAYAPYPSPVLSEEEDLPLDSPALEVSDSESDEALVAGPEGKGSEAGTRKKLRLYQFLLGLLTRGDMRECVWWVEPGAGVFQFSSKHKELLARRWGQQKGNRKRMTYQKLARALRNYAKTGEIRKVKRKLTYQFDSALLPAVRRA
Chain of HSF1 (Q00613 whole entry): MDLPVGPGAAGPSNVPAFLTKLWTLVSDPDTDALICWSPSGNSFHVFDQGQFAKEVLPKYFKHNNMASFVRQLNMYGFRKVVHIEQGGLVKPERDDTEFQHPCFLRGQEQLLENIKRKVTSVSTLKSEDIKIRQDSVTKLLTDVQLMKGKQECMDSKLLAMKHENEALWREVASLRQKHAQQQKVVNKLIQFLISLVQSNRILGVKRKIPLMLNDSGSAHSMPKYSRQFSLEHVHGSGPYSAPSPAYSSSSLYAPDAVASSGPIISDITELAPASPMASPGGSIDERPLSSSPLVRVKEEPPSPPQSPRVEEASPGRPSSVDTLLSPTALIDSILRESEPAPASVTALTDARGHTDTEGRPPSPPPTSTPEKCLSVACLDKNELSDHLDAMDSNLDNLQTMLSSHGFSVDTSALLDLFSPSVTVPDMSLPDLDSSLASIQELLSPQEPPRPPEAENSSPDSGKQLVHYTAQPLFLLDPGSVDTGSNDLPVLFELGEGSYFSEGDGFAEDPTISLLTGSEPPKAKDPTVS
Chain of ELF4 (Q99607 whole entry): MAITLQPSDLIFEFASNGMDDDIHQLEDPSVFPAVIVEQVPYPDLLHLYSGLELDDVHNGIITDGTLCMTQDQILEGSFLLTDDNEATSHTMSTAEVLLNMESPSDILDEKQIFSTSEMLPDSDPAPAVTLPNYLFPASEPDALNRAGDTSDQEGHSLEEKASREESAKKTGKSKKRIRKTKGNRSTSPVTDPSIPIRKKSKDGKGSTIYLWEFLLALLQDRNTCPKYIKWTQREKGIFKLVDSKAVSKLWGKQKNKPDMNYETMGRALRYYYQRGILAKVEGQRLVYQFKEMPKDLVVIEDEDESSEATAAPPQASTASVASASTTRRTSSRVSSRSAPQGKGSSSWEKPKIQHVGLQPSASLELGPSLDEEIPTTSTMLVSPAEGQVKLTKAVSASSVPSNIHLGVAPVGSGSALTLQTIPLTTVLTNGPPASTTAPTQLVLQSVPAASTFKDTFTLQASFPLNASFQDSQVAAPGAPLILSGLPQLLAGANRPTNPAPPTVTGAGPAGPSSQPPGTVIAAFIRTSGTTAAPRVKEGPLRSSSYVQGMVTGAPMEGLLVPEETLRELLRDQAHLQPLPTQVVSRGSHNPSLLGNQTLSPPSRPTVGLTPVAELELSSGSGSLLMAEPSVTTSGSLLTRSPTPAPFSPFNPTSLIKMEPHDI
Chain of ETV5 (P41161 whole entry): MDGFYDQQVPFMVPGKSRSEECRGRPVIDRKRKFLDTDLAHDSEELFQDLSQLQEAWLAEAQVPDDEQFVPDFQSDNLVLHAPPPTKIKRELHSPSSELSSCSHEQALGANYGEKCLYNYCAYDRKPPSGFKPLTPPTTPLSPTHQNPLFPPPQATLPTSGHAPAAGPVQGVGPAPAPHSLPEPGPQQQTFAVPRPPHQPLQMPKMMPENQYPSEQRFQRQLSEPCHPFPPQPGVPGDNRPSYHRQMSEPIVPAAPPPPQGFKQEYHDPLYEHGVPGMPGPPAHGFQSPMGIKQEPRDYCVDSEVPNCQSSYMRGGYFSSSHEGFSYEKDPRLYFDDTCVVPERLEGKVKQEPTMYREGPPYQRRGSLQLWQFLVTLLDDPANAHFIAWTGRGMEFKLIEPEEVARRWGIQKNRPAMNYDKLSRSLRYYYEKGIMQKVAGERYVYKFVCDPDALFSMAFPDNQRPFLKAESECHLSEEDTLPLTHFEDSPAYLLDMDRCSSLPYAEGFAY
Chain of CRX (O43186 whole entry): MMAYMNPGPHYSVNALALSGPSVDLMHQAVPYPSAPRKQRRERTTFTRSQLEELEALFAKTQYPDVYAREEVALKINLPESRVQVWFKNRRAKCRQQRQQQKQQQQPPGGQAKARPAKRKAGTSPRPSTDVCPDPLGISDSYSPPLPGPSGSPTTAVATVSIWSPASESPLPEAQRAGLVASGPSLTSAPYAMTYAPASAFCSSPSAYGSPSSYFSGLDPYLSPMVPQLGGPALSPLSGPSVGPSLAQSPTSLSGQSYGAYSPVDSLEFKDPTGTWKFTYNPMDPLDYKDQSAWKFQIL
Chain of ELF1 (P32519 whole entry): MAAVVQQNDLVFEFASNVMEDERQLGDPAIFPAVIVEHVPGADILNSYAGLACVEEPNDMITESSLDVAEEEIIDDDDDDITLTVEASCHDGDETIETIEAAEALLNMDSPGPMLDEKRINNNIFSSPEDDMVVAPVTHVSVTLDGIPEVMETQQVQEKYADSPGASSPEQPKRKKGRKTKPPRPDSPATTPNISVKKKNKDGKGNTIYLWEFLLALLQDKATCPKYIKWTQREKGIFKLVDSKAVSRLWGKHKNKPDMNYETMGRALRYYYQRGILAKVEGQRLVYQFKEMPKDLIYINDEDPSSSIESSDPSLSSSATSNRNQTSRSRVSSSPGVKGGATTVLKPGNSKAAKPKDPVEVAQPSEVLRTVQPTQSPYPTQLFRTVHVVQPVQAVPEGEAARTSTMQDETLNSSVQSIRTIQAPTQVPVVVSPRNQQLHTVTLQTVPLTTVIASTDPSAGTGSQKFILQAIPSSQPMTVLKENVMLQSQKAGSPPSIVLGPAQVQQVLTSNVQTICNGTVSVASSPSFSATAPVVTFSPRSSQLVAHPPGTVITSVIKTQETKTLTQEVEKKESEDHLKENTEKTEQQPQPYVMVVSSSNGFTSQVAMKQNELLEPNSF

Sequence: GATCTT
- binding signal (FLI1): 1.29 fold enrichment (6-mer frequency, TF over GST control)
- binding signal (ELK1): 1.33 fold enrichment (6-mer frequency, TF over GST control)
- binding signal (GABPA): 1.32 fold enrichment (6-mer frequency, TF over GST control)
- binding signal (ERG): 1.35 fold enrichment (6-mer frequency, TF over GST control)
- binding signal (ELF1): 1.23 fold enrichment (6-mer frequency, TF over GST control)
- binding signal (EHF): 1.22 fold enrichment (6-mer frequency, TF over GST control)
- binding signal (SPI1): 1.19 fold enrichment (6-mer frequency, TF over GST control)
- binding signal (SPIB): 1.36 fold enrichment (6-mer frequency, TF over GST control)
- binding signal (ELK3): 1.29 fold enrichment (6-mer frequency, TF over GST control)
- binding signal (FEV): 1.14 fold enrichment (6-mer frequency, TF over GST control)
- binding signal (ETV5): 1.21 fold enrichment (6-mer frequency, TF over GST control)
- binding signal (HSF1): 1.62 fold enrichment (6-mer frequency, TF over GST control)
- binding signal (SPIC): 1.42 fold enrichment (6-mer frequency, TF over GST control)
- binding signal (ELF4): 1.26 fold enrichment (6-mer frequency, TF over GST control)
- binding signal (ELK4): 1.23 fold enrichment (6-mer frequency, TF over GST control)
- binding signal (ETV2): 1.18 fold enrichment (6-mer frequency, TF over GST control)
- binding signal (ELF3): 1.43 fold enrichment (6-mer frequency, TF over GST control)
- binding signal (CRX): 1.71 fold enrichment (6-mer frequency, TF over GST control)
- binding signal (ETV1): 1.25 fold enrichment (6-mer frequency, TF over GST control)
